IL-1B inflam inh: qHTS for Inhibitors of Inflammasome Signaling: IL-1-beta AlphaLISA Primary Screen; THP-1 LPS/ATP IL-1B secretion, AlphaLISA, 16 h; stronger effect = lower value; activity change, % at 57.5 µM; 4.7% of 360,000 active; AID 743279, 2014; in the data active = activity change below about -50%; inconclusive = mostly about -30% to -49%
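THP-1 cells pretreated 1 hr with compounds (up to 57.5 uM final), then stimulated with LPS (250 ng/mL final) plus ATP (1.25 mM final); secreted IL-1B measured by AlphaLISA after 16 hr, decreased signal indicating inhibition.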
TDP1 cell noCPT: qHTS for Inhibitors of human tyrosyl-DNA phosphodiesterase 1 (TDP1): qHTS in cells in absence of CPT | DT40 Tdp1-/- hTDP1 cells, no CPT, ATP luminescence, 48 h | Potency, µM (series often up to 46.2 µM), inactives show top-dose activity change, negative = growth inhibition, most hits filed as inhibitors | 15% of 420,000 active | AID 686978, 2013; note: potency is the fitted concentration of half-maximal effect; nearly all actives have a fitted effect of over 55% in size
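Camptothecin absent (DMSO only). Human TDP1-complemented DT40 knockout cells, 400 cells/well, 37 °C for minimum 48 hr; ATP measured via CellTiter-Glo, 30 min dark incubation, luminescence.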
HT1080 IDH1KD tx: qHTS for induction of synthetic lethality in tumor cells producing 2HG: qHTS for the HT-1080-IDH1KD cell line. HT-1080 IDH1 knockdown viability, ATP luminescence, 48 h. Potency, µM (top dose mostly 46.1 µM), for inactives: at the top dose activity, negative = toxicity, most hits filed as cytotoxic. 2% of 360,000 active. AID 686971, 2013;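 note: potency is the fitted concentration of half-maximal effect; 0% = DMSO wells and -100% = cell-free medium wells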
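HT-1080-IDH1KD cells (IDH1 knocked down), 750/well in RPMI with 5% FBS, treated with compound 48 h at 37 degrees C. Viability by CellTiter-Glo luminescence, normalised to DMSO and no-cell wells; concentration-response curves classed.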
DT40 TDP1 CPT: qHTS for Inhibitors of human tyrosyl-DNA phosphodiesterase 1 (TDP1): qHTS in cells in presence of CPT; AID 686979, 2013; 12% of 420,000 active; Potency, µM (top dose mostly 46.2 µM), for inactives: at the highest dose activity change, negative = growth inhibition, most hits filed as inhibitors; chicken DT40 Tdp1-/-;hTDP1 cells + 20 nM CPT, ATP luminescence, 48 h; note: potency is the fitted concentration of half-maximal effect; nearly all actives have a fitted effect of over 55% in size
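Chicken DT40 Tdp1-/- cells stably complemented with human TDP1 were seeded at 400 cells/well in medium containing 20 nM camptothecin, exposed to pin-transferred compounds, and grown at 37 °C for at least 48 hr. Viability was read as ATP luminescence.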
HT1080NT lethal: qHTS for induction of synthetic lethality in tumor cells producing 2HG: qHTS for the HT-1080-NT fibrosarcoma cell line; HT-1080-NT fibrosarcoma viability, CellTiter-Glo ATP luminescence, 48 h; Potency, µM (doses to about 46.1 µM), for the others: at the top dose activity, negative = less viability, actives largely listed as cytotoxic; 1.6% of 360,000 active;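 note: NT is the 2HG producing partner of a matched IDH1 knockdown line; potency is the fitted concentration of half-maximal effect; 0% = DMSO-treated cells and -100% = media-only wells without cells; nearly all actives have a fitted effect of over 55% in size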
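A 48-hour cytotoxicity screen used HT-1080-NT cells plated 2 hours before compound delivery. ATP-based CellTiter-Glo luminescence measured viability, normalized to DMSO and no-cell controls.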
The depositor's hits bear a star. An excerpt weighted towards active compounds, which were near 19% of everything screened. Unless noted, calls come from the whole dose curve; as a rule, active = well fitted curve in the direction sought with a large enough effect; inconclusive = small, poorly fitted or top-dose-only effect, or another doubt; inactive = no such curve, though single readings can be large; an effect the other way counts as inactive or inconclusive. Unless noted, % is set by controls: 0 for no effect and ±100 for the full control effect.

For CC1(C)C=Cc2c(c3c(c4c(=O)c(-c5ccc(O)cc5)coc24)OC(C)(C)CC3)O1 the results were IL-1B inflam inh inconclusive, TDP1 cell noCPT 26µM*, HT1080 IDH1KD tx inconclusive, DT40 TDP1 CPT 18µM* and HT1080NT lethal 12%.
Screening COC(=O)[C@]12CCCCC=C1N(CCc1ccc(OC)c(OC)c1)C(=O)[C@H](CC(=O)NCc1cccc3ccccc13)C2 returned IL-1B inflam inh -14, TDP1 cell noCPT 9.2µM*, HT1080 IDH1KD tx inconclusive, DT40 TDP1 CPT 10µM* and HT1080NT lethal inconclusive.
Screening CCOc1ncccc1C(=O)Nc1ccc2c(c1)OCO2 returned IL-1B inflam inh 11, TDP1 cell noCPT -16%, HT1080 IDH1KD tx -11%, DT40 TDP1 CPT 1% and HT1080NT lethal 0%.
Screening Nc1nc(N)nc(-c2cc(F)ccc2O)n1 returned IL-1B inflam inh -99*, TDP1 cell noCPT inconclusive, HT1080 IDH1KD tx -20%, DT40 TDP1 CPT inconclusive and HT1080NT lethal -17%.
For CCOC(=O)c1ccccc1Nc1cc(C)nc2nc(-c3ccco3)nn12 the results were TDP1 cell noCPT 16µM* and DT40 TDP1 CPT inconclusive.
COc1cc(C(=O)Nc2c(C(=O)N3CCOCC3)oc3ccccc23)cc(OC)c1OC was read as IL-1B inflam inh -18, TDP1 cell noCPT inconclusive, HT1080 IDH1KD tx -2%, DT40 TDP1 CPT -12% and HT1080NT lethal 17%.
Screening CCC1CCCCN1C(=O)Nc1cc(Cl)ccc1OC (configuration not stated) returned IL-1B inflam inh -6, TDP1 cell noCPT -19%, HT1080 IDH1KD tx 14%, DT40 TDP1 CPT -7% and HT1080NT lethal 16%.
For Cc1cccc(NC(=O)/C(C#N)=C/c2ccc[nH]2)c1C the results were IL-1B inflam inh 15, TDP1 cell noCPT inconclusive, HT1080 IDH1KD tx 0%, DT40 TDP1 CPT 12µM* and HT1080NT lethal 0%.
O=C(CNS(=O)(=O)c1c(F)cc(F)cc1Br)OCC(=O)N1CCCC1=O was read as IL-1B inflam inh -2, TDP1 cell noCPT -9%, HT1080 IDH1KD tx 0%, DT40 TDP1 CPT -3% and HT1080NT lethal -5%.
For Cc1ccc(Nc2nc(N/N=C\c3ccc4c(c3)OCO4)nc(N3CCOCC3)n2)cc1 the results were IL-1B inflam inh -28, TDP1 cell noCPT 9.2µM*, HT1080 IDH1KD tx 26µM*, DT40 TDP1 CPT 8.2µM* and HT1080NT lethal inconclusive.
CC12CCC(=O)N1C(C(=O)Nc1nc3ccc(F)cc3s1)CS2 (configuration not stated) was read as IL-1B inflam inh -10, TDP1 cell noCPT 10µM*, HT1080 IDH1KD tx 2%, DT40 TDP1 CPT -15% and HT1080NT lethal 0%.
CCCn1c(N)c(NCCN2CCOCC2)c(=O)[nH]c1=O was read as IL-1B inflam inh 11, TDP1 cell noCPT -2%, HT1080 IDH1KD tx -1%, DT40 TDP1 CPT 4% and HT1080NT lethal 4%.
For NC(=O)COC(=O)CNC(=O)c1cc(Cl)cc([N+](=O)[O-])c1 the results were IL-1B inflam inh 12, TDP1 cell noCPT 18%, HT1080 IDH1KD tx 23%, DT40 TDP1 CPT 22% and HT1080NT lethal 24%.
Cc1ccc(N2CC(C(=O)OCC(=O)Nc3ccccc3C)CC2=O)cc1 (configuration not stated) was read as IL-1B inflam inh -5, TDP1 cell noCPT -7%, HT1080 IDH1KD tx 13%, DT40 TDP1 CPT 2% and HT1080NT lethal 13%.
Screening COc1cc(CN(C(=O)c2ccc(OC(C)C)cc2)C2CCS(=O)(=O)C2)cc(OC)c1OC (configuration not stated) returned TDP1 cell noCPT -17% and DT40 TDP1 CPT -9%.
